Data as given in PubChem BioAssay (NCATS).
“And” between values parts separate entries of the source, which are not always exact repeats. Equal values may be shown once. Results filed as inconclusive are left out. Values without a mark were called inactive. The source made the active and inactive calls. The call rests on the fitted dose curve; in most records, active means well fitted cell-killing curve with a large enough effect; inconclusive means small, poorly fitted or top-dose-only effect; inactive means flat fitted curve, though single readings scatter.

Test: Cellular viability qHTS for adrenocortical cancer (ACC) cell line NCI-H295R (AID 1963990); further: nearly all actives have a fitted effect of over 60% in size
Settings: CellTiter-Glo ATP luminescence, 48 h; series mostly up to 46.1 µM; activity change, negative = viability loss: at the top concentration
Text: PI: Naris Nilubol, MD Surgical Oncology Program, National Cancer Institute (NCI) National Institute of Health (NIH), Bethesda, Maryland Adrenocortical cancer (ACC) is a rare malignancy with poor survival outcomes and few treatment options. Currently, mitotane is the only FDA-approved therapy for ACC. Although adjuvant radiation therapy is rarely utilized, it has the potential to improve survival in select cases. Through a quantitative high-throughput drug screen (qHTS), we identified auranofin (AF), a thioredoxin reductase (TXNRD) inhibitor, as a promising candidate drug. This study aims to evaluate whether AF can enhance the efficacy of radiation therapy in the treatment of ACC. Two human ACC cell lines, SW-13 and NCI-H295R, were screened using the National Center for Advancing Translational Sciences (NCATS) Pharmaceutical Collection (NPC) and the Mechanism Interrogation PlatE (MIPE) library (~4,991 compounds). CellTiter-Glo (Cat # G7570, Promega, Madison, WI) was utilized to measure cell viability. Described herein are the results of the corresponding viability assay.
PROTOCOL TABLE (as described by Inglese J, Shamu CE and Guy RK. 2007) SEQUENCE No. (e.g., 1, 2, 3, etc.); […] (e.g., Cells, Incubation, Reagent, etc.); VALUE; DESCRIPTION. 1; Cells; 5 uL; white, solid-bottom, 1536-well tissue-culture treated plates. 2; Time; overnight culture at 37C with 5% CO2. 3; Compounds and control; 23 nL; Kalypsis pin tool (Wako USA) equipped with a 1536-well pin head to transfer to the assay plates. 4; Time; 48 hours; 37C with 5% CO2. 5; Reagent; 4 uL; CellTiter-Glo luminescent substrate mix. 6; Time; 20 min at room temperature. 7; Detection; Luminescence; ViewLux plate reader NOTES (numbers refer to Sequence numbers above) 1. NCI-H295R cells were harvested from a T175 flask and resuspended in ITS-supplemented DMEM serum-free medium at a concentration of 300 000 cells/mL. Then 5 uL of resuspended cells were dispensed into each well of white, solid-bottom, 1536-well tissue-culture-treated plates using a multidrop combi dispenser. The plates were covered with stainless steel gasket lids. 2-3. The plates were cultured overnight at 37C with 5% CO2. Twenty-three nL of compounds (eight selected concentrations from the NPC / MIPE) or positive control (10 mM stock of bortezomib) in DMSO was transferred to each well of the assay plate using a pin tool (Kalypsys, San Diego, CA, USA). The final concentration of the compounds in the 5 uL assay volume ranged from 0.5 nM to 46 uM. 4-6. After 48 hours of incubation at 37C and 5% CO2, 4 uL of CellTilter-Glo luminescent substrate mix (Promega, Madison, WI, USA) was added to each well. Then the plates were incubated for 20 minutes at room temperature. 7. After incubation, luminescence was measured using a ViewLux plate reader (PerkinElmer, Waltham, MA, USA) with a clear filter was used to measure the number of metabolically competent cells. To determine compound activity in the qHTS assay, the titration-response data for each sample was plotted and modeled by a four-parameter logistic fit yielding IC50 and efficacy (maximal response) values. Raw plate reads for each titration point were normalized relative to positive control ([…], 100% inhibition) and DMSO-only wells (basal, 0%). REFERENCES: Inglese J, Shamu CE and Guy RK, Reporting data from high throughput screening of small molecule libraries, Nature Chemical Biology, 2007, 3(8): 438-441. doi.org/10.1038/nchembio0807-438.

Structure (SMILES)	Potency	activity change, negative = viability loss
COc1cc(OC)cc(N(CCNC(C)C)c2ccc3ncc(-c4cnn(C)c4)nc3c2)c1	22.4 µM (active)	–
Cc1c(O)cccc1C(=O)NC(CSc1ccccc1)C(O)CN1CC2CCCCC2CC1C(=O)NC(C)(C)C (stereo not given)	17.8 µM (active)	–
Oc1ccccc1	–	-9.67%
COCC(=O)Nc1c(I)c(C(=O)NCC(O)CO)c(I)c(C(=O)N(C)CC(O)CO)c1I (stereo not given)	–	-14.5%
Cc1cc(-c2nc3cc(F)ccc3s2)ccc1NC(=O)[C@@H](N)CCCCN	17.8 µM (active)	–
C[C@H]1CNCCCN1S(=O)(=O)c1cccc2cncc(F)c12	–	-11.1% [at 20 µM]
Cc1[nH]c2ccc(F)cc2c1-c1nc2c3cccnc3c3ncccc3c2[nH]1	3.16 µM (active)	–
CNC(=O)c1ccccc1Nc1nc(Nc2ccc3c(c2OC)CCC[C@@H](N2CCN(CCO)CC2)C3)ncc1Cl	2.82 µM (active)	–
CC(C)=CCC/C(C)=C/CC/C(C)=C/C(=O)OCC(=O)[C@@]1(O)CC[C@H]2[C@@H]3CCC4=CC(=O)C=C[C@]4(C)[C@H]3[C@@H](O)C[C@@]21C	–	-3.72%
NS(=O)(=O)c1cc2c(cc1Cl)NC(CC1CCCC1)NS2(=O)=O (stereo not given)	–	-11.8%
Cc1cccc(C(=O)O)c1O	–	-15.5%
NC[C@H]1O[C@H](O[C@H]2[C@H](O)[C@@H](O[C@H]3O[C@H](CO)[C@@H](O)[C@H](N)[C@H]3O)[C@H](N)C[C@@H]2N)[C@H](N)C[C@@H]1O	–	-0.993%
Cc1cc(NS(=O)(=O)c2ccc(N)cc2)no1	–	-26.9%
O=C1NCC2(CCN(CCc3ccccc3)CC2)O1	–	-4.55%
Cc1c[nH]c2nc(Nc3ccc(N4CCN(C)CC4)c(F)c3)nc(-c3cccc(CC#N)c3)c12	2.51 µM (active)	–
CN(Cc1cnc2nc(N)nc(N)c2n1)c1ccc(C(=O)N[C@@H](CCC(=O)O)C(=O)O)cc1	13 nM (active) and 316 nM (active)	–
CC(=O)Nc1ccc([C@H](C)C(=O)Nc2ncc(C(C)C)s2)cc1	3.55 µM (active)	–
Cc1ncc([N+](=O)[O-])n1C	–	-1.09%
CCCCOCCOCCOCc1cc2c(cc1CCC)OCO2	–	-18.2%
C/C(=C(\CCO)SS/C(CCO)=C(\C)N(C=O)Cc1cnc(C)nc1N)N(C=O)Cc1cnc(C)nc1N	–	0.0181%

Structure (SMILES)	Potency	activity change, negative = viability loss
CO[C@H]1O[C@@H]2O[C@@]3(C)CC[C@H]4[C@H](C)CC[C@@H]([C@H]1C)[C@@]24OO3	–	5.25%
Nc1nc(-c2ccccc2)c(Br)c(=O)[nH]1	–	-22.7%
OCc1ccccn1	–	-4.61%
COc1cccc2c1C(=O)c1c(O)c3c(c(O)c1C2=O)C[C@@](O)(C(=O)CO)C[C@@H]3O[C@H]1C[C@H](N)[C@@H](O)[C@H](C)O1	8.91 µM (active)	–
CCC[C@H](NC(=O)[C@@H]1[C@H]2CCC[C@H]2CN1C(=O)[C@@H](NC(=O)[C@@H](NC(=O)c1cnccn1)C1CCCCC1)C(C)(C)C)C(=O)C(=O)NC1CC1	–	-19.8%
Cc1cccc(-c2[nH]ncc2-c2ccc3ncccc3n2)n1	–	-8.85%
CC(C)[C@H](CO)Nc1nc(Nc2ccc(C(=O)O)c(Cl)c2)c2ncn(C(C)C)c2n1	–	6.88%
Cc1cc(O)cc2c1O[C@](C)(CCC[C@H](C)CCC[C@H](C)CCCC(C)C)CC2	–	-0.572%
Cn1c(NCCN(CCO)CCCc2ccc([N+](=O)[O-])cc2)cc(=O)n(C)c1=O	inactive	–
C=C(C)[C@@H]1CC[C@]2(C)CC[C@]3(C)[C@H](CC[C@@H]4[C@@]5(C)CC[C@H](O)C(C)(C)[C@H]5CC[C@]43C)[C@@H]12	–	4.67%
COc1cc2c(cc1OC(C)C)[C@H](c1ccc(Cl)cc1)N(c1ccc(N(C)CC3CCC(N4CCN(C)C(=O)C4)CC3)cc1)C(=O)C2 (stereo not given in full)	22.4 µM (active)	–
CCOc1cc(C(=O)N2CCC(N3CCN(C)CC3)CC2)ccc1Nc1ncc2c(n1)N(C1CCCC1)c1ccccc1C(=O)N2C	17.8 µM (active)	–
CC1(C)CNc2cc(NC(=O)c3cccnc3NCc3ccncc3)ccc21	–	-0.89%
CN1C(CSCC(F)(F)F)Nc2cc(Cl)c(S(N)(=O)=O)cc2S1(=O)=O (stereo not given)	–	11.9%
CC(C)(O)CC(=O)NCCn1ccc2ncnc(Nc3ccc(Oc4cccc(C(F)(F)F)c4)c(Cl)c3)c21	8.91 µM (active)	–
COc1ccc2cc1Oc1cc3c(cc1OC)CC[N+](C)(C)[C@H]3Cc1ccc(cc1)Oc1c(OC)c(OC)cc3c1[C@@H](C2)[N+](C)(C)CC3	–	0.0747%
NC1(Cc2ccc(Cl)cc2)CCN(c2ncnc3[nH]ccc23)CC1	20 µM (active)	–
COC(=O)C1=C(C)NC(C)=C(C(=O)OCC(C)=O)C1c1ccccc1[N+](=O)[O-] (stereo not given)	6.51 µM (active)	–
CN(C)c1ccc(C(=C2C=CC(=[N+](C)C)C=C2)c2ccccc2)cc1	0.92 µM (active)	–
C=CCNC1=C2CC(C)CC(OC)C(O)C(C)/C=C(\C)C(OC(N)=O)C(OC)/C=C/C=C(\C)C(=O)NC(=CC1=O)C2=O (stereo not given)	10 µM (active)	–
